Source: PubChem BioAssay AID1159580 (chemical genetic matrix, 2015)
The campaign covered roughly 5,500 compounds. About 2,000 (36%) were called active. Another 18% or so got no clear call; they are omitted. No stated cut-off is given here; in the data, active means normalized growth mostly below about 0.91 (no sharp cut-off); inconclusive means no clear call, values can overlap the other calls; inactive means mostly above about 0.92. The list shows a part of the results.

Experiment: chemical genetic growth profiling, strain panel (AID 1159580);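 further: tested at 20 µM; growth read once vehicle control cultures reached saturation at 30 °C; 1 = growth at the plate median or of vehicle wells; lower values mean less growth of the strain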
Details: growth OD

Measured: normalized growth

CC(Cc1ccc(O)c(O)c1)(NN)C(=O)O (centres undefined)
inactive: S. cerevisiae deletion strains, locus YJR075W, strain HOC1, hits give low values 1.02 | S. cerevisiae deletion strains, locus YKL009W, strain mrt4, hits give low values 0.991 | S. cerevisiae deletion strains, locus YKL068W, hits give low values 0.997 | S. cerevisiae deletion strains, locus YKL085W, strain MDH1 (second series), hits give low values 0.992 | S. cerevisiae deletion strains, locus YKL085W, strain MDH1, hits give low values 0.992 | S. cerevisiae deletion strains, locus YKL160W, strain elf1, hits give low values 1.01 | S. cerevisiae deletion strains, locus YKL190W, strain CNB1, hits give low values 0.991 | S. cerevisiae deletion strains, locus YKR001C, strain vps1, hits give low values 1 | S. cerevisiae deletion strains, locus YKR026C, strain gcn3, hits give low values 0.988 | S. cerevisiae deletion strains, locus YKR091W, strain srl3, hits give low values 1.01 | S. cerevisiae deletion strains, locus YLL001W, strain dnm1, hits give low values 1.01 | S. cerevisiae deletion strains, locus YLL026W, hits give low values 1.01 | S. cerevisiae deletion strains, locus YLL041C, strain sdh2, hits give low values 1.01 | S. cerevisiae deletion strains, locus YLR027C, strain aat2, hits give low values 1.01 | S. cerevisiae deletion strains, locus YLR039C, strain RIC1, hits give low values 1.04 | S. cerevisiae deletion strains, locus YLR058C, strain SHM2, hits give low values 1.01 | S. cerevisiae deletion strains, locus YLR102C, strain apc9, hits give low values 1.02 | S. cerevisiae deletion strains, locus YLR113W, strain HOG1, hits give low values 0.918 | S. cerevisiae deletion strains, locus YLR221C, strain rsa3, hits give low values 1.01 | S. cerevisiae deletion strains, locus YLR258W, strain gsy2, hits give low values 0.999 | S. cerevisiae deletion strains, locus YLR262C, strain YPT6 (second series), hits give low values 0.978 | S. cerevisiae deletion strains, locus YLR262C, strain YPT6, hits give low values 1.03 | S. cerevisiae deletion strains, locus YLR268W, strain sec22, hits give low values 0.996 | S. cerevisiae deletion strains, locus YLR320W, strain mms22, hits give low values 1.02 | S. cerevisiae deletion strains, locus YLR330W, strain CHS5, hits give low values 1 | S. cerevisiae deletion strains, locus YLR342W, strain FKS1 (second series), hits give low values 0.966 | S. cerevisiae deletion strains, locus YLR342W, strain FKS1, hits give low values 0.992 | S. cerevisiae deletion strains, locus YLR357W, strain rsc2, hits give low values 0.973 | S. cerevisiae deletion strains, locus YLR370C, strain arc18, hits give low values 1.01 | S. cerevisiae deletion strains, locus YLR371W, strain rom2, hits give low values 1.01 | S. cerevisiae deletion strains, locus YLR384C, strain iki3, hits give low values 0.976 | S. cerevisiae deletion strains, locus YLR418C, strain cdc73, hits give low values 1.07 | S. cerevisiae deletion strains, locus YML016C, strain PPZ1, hits give low values 0.999 | S. cerevisiae deletion strains, locus YML032C, strain rad52, hits give low values 1.01 | S. cerevisiae deletion strains, locus YML120C, strain ndi1, hits give low values 0.99 | S. cerevisiae deletion strains, locus YML124C, strain tub3, hits give low values 1.01 | S. cerevisiae deletion strains, locus YMR058W, strain fet3, hits give low values 0.987 | S. cerevisiae deletion strains, locus YMR078C, strain ctf18, hits give low values 1.02 | S. cerevisiae deletion strains, locus YMR125W, strain sto1, hits give low values 1 | S. cerevisiae deletion strains, locus YMR129W, hits give low values 0.997 | S. cerevisiae deletion strains, locus YMR205C, strain PFK2, hits give low values 1.04 | S. cerevisiae deletion strains, locus YMR223W, strain ubp8, hits give low values 0.996 | S. cerevisiae deletion strains, locus YMR231W, strain pep5, hits give low values 1.01 | S. cerevisiae deletion strains, locus YMR263W, strain SAP30, hits give low values 0.988 | S. cerevisiae deletion strains, locus YMR307W, strain GAS1, hits give low values 1.05 | S. cerevisiae deletion strains, locus YNL067W, strain RPL9B, hits give low values 0.966 | S. cerevisiae deletion strains, locus YNL071W, strain lat1, hits give low values 0.993 | S. cerevisiae deletion strains, locus YNL183C, strain NPR1, hits give low values 0.912 | S. cerevisiae deletion strains, locus YNL209W, strain ssb2, hits give low values 0.993 | S. cerevisiae deletion strains, locus YNL233W, strain BNI4, hits give low values 0.982 | S. cerevisiae deletion strains, locus YNL248C, strain rpa49, hits give low values 1.01 | S. cerevisiae deletion strains, locus YNL250W, strain rad50, hits give low values 1 | S. cerevisiae deletion strains, locus YNL271C, strain bni1, hits give low values 1.01 | S. cerevisiae deletion strains, locus YNL298W, strain CLA4, hits give low values 1.02 | S. cerevisiae deletion strains, locus YNL307C, strain MCK1, hits give low values 1.02 | S. cerevisiae deletion strains, locus YNL322C, strain KRE1 (second series), hits give low values 1 | S. cerevisiae deletion strains, locus YNL322C, strain KRE1, hits give low values 0.999 | S. cerevisiae deletion strains, locus YNR049C, strain mso1, hits give low values 1.01 | S. cerevisiae deletion strains, locus YNR052C, strain pop2, hits give low values 1.01 | S. cerevisiae deletion strains, locus YOL006C, strain TOP1, hits give low values 0.989 | S. cerevisiae deletion strains, locus YOL012C, strain htz1 0.764 | S. cerevisiae deletion strains, locus YOL147C, strain pex11, hits give low values 1.01 | S. cerevisiae deletion strains, locus YOR001W, strain rrp6, hits give low values 0.987 | S. cerevisiae deletion strains, locus YOR061W, strain CKA2, hits give low values 1 | S. cerevisiae deletion strains, locus YOR069W, strain VPS5, hits give low values 1.03 | S. cerevisiae deletion strains, locus YOR070C, strain gyp1, hits give low values 1 | S. cerevisiae deletion strains, locus YOR080W, strain dia2, hits give low values 1 | S. cerevisiae deletion strains, locus YOR083W, strain WHI5, hits give low values 0.996 | S. cerevisiae deletion strains, locus YOR106W, strain vam3, hits give low values 0.984 | S. cerevisiae deletion strains, locus YOR136W, strain idh2, hits give low values 1.01 | S. cerevisiae deletion strains, locus YOR144C, strain elg1, hits give low values 1 | S. cerevisiae deletion strains, locus YOR184W, strain ser1, hits give low values 1.03 | S. cerevisiae deletion strains, locus YOR231W, strain MKK1, hits give low values 0.955 | S. cerevisiae deletion strains, locus YOR265W, strain rbl2, hits give low values 0.993 | S. cerevisiae deletion strains, locus YOR270C, strain vph1, hits give low values 1.11 | S. cerevisiae deletion strains, locus YOR290C, strain snf2, hits give low values 1 | S. cerevisiae deletion strains, locus YOR316C, strain cot1, hits give low values 1.01 | S. cerevisiae deletion strains, locus YPL051W, strain arl3, hits give low values 0.991 | S. cerevisiae deletion strains, locus YPL055C, strain LGE1, hits give low values 0.926 | S. cerevisiae deletion strains, locus YPL078C, strain atp4, hits give low values 0.991 | S. cerevisiae deletion strains, locus YPL106C, strain sse1, hits give low values 0.918 | S. cerevisiae deletion strains, locus YPL240C, strain hsp82, hits give low values 1 | S. cerevisiae deletion strains, locus YPL256C, strain CLN2, hits give low values 0.968 | S. cerevisiae deletion strains, locus YPR119W, strain clb2, hits give low values 1.01 | S. cerevisiae deletion strains, locus YPR141C, strain kar3, hits give low values 0.999 | S. cerevisiae deletion strains, locus YPR163C, strain tif3, hits give low values 1.01 | S. cerevisiae deletion strains, locus YPR167C, strain met16, hits give low values 1.02 | S. cerevisiae deletion strains, strain wtn01, hits give low values 1.01 | S. cerevisiae strains, strain wild type, hits give low values 0.988
